In PubChem BioAssay AID1159580 (chemical genetic matrix, 2015):
Several values for one entry are separate records, joined by “and”; a condition that tells them apart may be missing. Equal entries are not always repeated. Out of some 5,500 compounds screened, about 2,000 (36%) were called active. About 18% were inconclusive and are not listed. Cut-off read from the data, not from the text of the source: active = normalized growth mostly below about 0.91 (no sharp cut-off); inconclusive = no clear call, values can overlap the other calls; inactive = mostly above about 0.92. The list shows a part of the results.

Test: chemical genetic growth profiling, strain panel (AID 1159580);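 note: tested at 20 µM; growth read once vehicle control cultures reached saturation at 30 °C; 1 = growth at the plate median or of vehicle wells; lower values mean less growth of the strain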
Conditions: S. cerevisiae deletion strains, growth OD

Measured: normalized growth

O=C1NC(=O)C(=O)C(=O)N1
inactive: locus YAL013W, strain DEP1, active compounds read low 1.01 | locus YAL021C, strain ccr4, active compounds read low 1 | locus YAL026C, strain drs2, active compounds read low 0.991 | locus YAL030W, strain snc1, active compounds read low 0.989 | locus YBL061C, strain skt5, active compounds read low 0.984 | locus YBR009C, strain hhf1, active compounds read low 0.997 | locus YBR021W, strain FUR4, active compounds read low 1.03 | locus YBR023C, strain chs3, active compounds read low 0.997 | locus YBR171W, strain sec66, active compounds read low 0.979 | locus YBR229C, strain ROT2, active compounds read low 1.01 | locus YBR231C, strain swc5, active compounds read low 0.986 | locus YBR279W, strain paf1, active compounds read low 0.993 | locus YCL011C, strain gbp2, active compounds read low 0.996 | locus YCL016C, strain dcc1, active compounds read low 0.995 | locus YCL029C, strain bik1, active compounds read low 0.984 | locus YCL061C, strain MRC1, active compounds read low 0.988 | locus YCL069W, strain vba3, active compounds read low 0.989 | locus YCR088W, strain abp1, active compounds read low 0.984 | locus YDL005C, strain med2, active compounds read low 0.984 | locus YDL035C, strain GPR1, active compounds read low 1.03 | locus YDL040C, strain nat1, active compounds read low 0.988 | locus YDL074C, strain BRE1, active compounds read low 1.04 | locus YDL101C, strain DUN1, active compounds read low 1.02 | locus YDL134C, strain PPH21, active compounds read low 1.02 | locus YDL185W, strain tfp1, active compounds read low 1 | locus YDL192W, strain arf1, active compounds read low 0.998 | locus YDR001C, strain nth1, active compounds read low 0.981 | locus YDR069C, strain doa4, active compounds read low 0.998 | locus YDR101C, strain arx1, active compounds read low 0.995 | locus YDR137W, strain rgp1, active compounds read low 0.999 | locus YDR150W, strain NUM1, active compounds read low 1.02 | locus YDR159W, strain sac3, active compounds read low 0.986 | locus YDR162C, strain NBP2, active compounds read low 1.02 | locus YDR195W, strain ref2 0.962 | locus YDR297W, strain sur2, active compounds read low 0.999 | locus YDR318W, strain mcm21, active compounds read low 0.993 | locus YDR334W, strain swr1, active compounds read low 0.99 | locus YDR335W, strain msn5, active compounds read low 0.995 | locus YDR388W, active compounds read low 0.98 | locus YDR392W, strain spt3, active compounds read low 0.979 | locus YDR502C, strain sam2, active compounds read low 1.01 | locus YEL003W, strain gim4, active compounds read low 0.989 | locus YEL037C, strain rad23, active compounds read low 0.996 | locus YEL061C, strain CIN8 (second series), active compounds read low 0.983 | locus YEL061C, strain CIN8, active compounds read low 1.01 | locus YER015W, strain faa2, active compounds read low 0.992 | locus YER016W, strain bim1, active compounds read low 0.99 | locus YER110C, active compounds read low 0.988 | locus YER111C, strain swi4, active compounds read low 0.986 | locus YER155C, strain BEM2 (second series), active compounds read low 0.98 | locus YER155C, strain BEM2, active compounds read low 1.01 | locus YER167W, strain BCK2, active compounds read low 1.03 | locus YFR010W, strain ubp6, active compounds read low 0.974 | locus YGL078C, strain dbp3, active compounds read low 0.985 | locus YGL086W, strain mad1, active compounds read low 1.01 | locus YGL167C, strain pmr1, active compounds read low 0.987 | locus YGL173C, strain kem1, active compounds read low 0.969 | locus YGL227W, strain vid30, active compounds read low 0.975 | locus YGL240W, strain doc1, active compounds read low 0.99 | locus YGL248W, strain PDE1, active compounds read low 1.02 | locus YGL253W, strain hxk2, active compounds read low 0.993 | locus YGR078C, strain PAC10, active compounds read low 1.02 | locus YGR135W, strain pre9, active compounds read low 1 | locus YGR229C, strain SMI1, active compounds read low 1.03 | locus YGR252W, strain gcn5, active compounds read low 1.03 | locus YHR013C, strain ard1, active compounds read low 0.991 | locus YHR027C, strain rpn1, active compounds read low 0.984 | locus YHR030C, strain SLT2, active compounds read low 1.01 and 0.971 | locus YHR079C, strain IRE1 (second series), active compounds read low 0.991 | locus YHR079C, strain IRE1, active compounds read low 0.971 | locus YHR094C, strain hxt1, active compounds read low 0.994 | locus YHR129C, strain ARP1, active compounds read low 1.01 | locus YHR142W, strain chs7, active compounds read low 0.988 | locus YHR200W, strain rpn10, active compounds read low 0.993 | locus YIL066C, strain RNR3, active compounds read low 1.03 | locus YIL073C, strain SPO22, active compounds read low 0.994 | locus YIL125W, strain kgd1, active compounds read low 1 | locus YIR030C, strain dcg1, active compounds read low 0.992 | locus YJL092W, strain hpr5, active compounds read low 0.991 | locus YJL095W, strain BCK1 (second series), active compounds read low 1 | locus YJL095W, strain BCK1, active compounds read low 1.01 and 0.96 | locus YJL115W, strain asf1, active compounds read low 0.978 | locus YJL129C, strain trk1, active compounds read low 1 | locus YJL134W, strain LCB3, active compounds read low 1.01 | locus YJL154C, strain vps35, active compounds read low 0.985 | locus YJL164C, strain tpk1, active compounds read low 1.01 | locus YJL166W, strain qcr8, active compounds read low 1 | locus YJL168C, strain set2, active compounds read low 0.988 | locus YJL187C, strain SWE1 (second series), active compounds read low 1.01 | locus YJL187C, strain SWE1, active compounds read low 0.989 | locus YJR043C, strain POL32, active compounds read low 1 | locus YJR066W, strain TOR1, active compounds read low 0.974
